Calls of active or inactive are those of the source. How the source made its calls: active means hit-call score of the fitted dose curve at least 0.9, where 1 is the maximum; inactive means score below 0.9.
What was measured:
Details in all cases: mRNA level, 48 h; actives raise or lower the signal
[1] = read-out: matrix metalloproteinase-10 (MMP10), MMP10 (gene 4319); test: LTEA_HepaRG_MMP10: Life Technologies and Expression Analysis (LTEA) Assay for matrix metalloproteinase-10 (MMP10) using HepaRG (AID 2283517)
How it was run: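 In differentiated HepaRG cultures kept in 0.5% DMSO, test chemicals act for 48 h over an eight-point range with a top dose of 100 uM. Expression is then quantified by TaqMan RT-PCR against ACTB, GAPDH and POLR2A.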

MYC, MYC (gene 4609) = test: LTEA_HepaRG_MYC: Life Technologies and Expression Analysis (LTEA) Assay for MYC using HepaRG (AID 2283518)
How it was run: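 qRT-PCR read-out of MYC transcript (Fluidigm TaqMan, housekeeping-normalized) after 48 h chemical exposure of HepaRG cells; eight concentrations, top 100 uM, half-log steps. Bidirectional curve fitting against 0.5% DMSO vehicle baseline.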

[2] = read-out: matrix metalloproteinase-3 (MMP3), MMP3 (gene 4314); test: LTEA_HepaRG_MMP3: Life Technologies and Expression Analysis (LTEA) Assay for matrix metalloproteinase-3 (MMP3) using HepaRG (AID 2283519)
How it was run: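 Human liver HepaRG cultures received chemicals (top concentration 100 uM, 0.5% DMSO) for 48 h in duplicate. MMP3 mRNA induction or loss was then assessed via TaqMan qRT-PCR with housekeeping-gene normalisation.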

[3] = read-out: Paternally Expressed 10 (PEG10), PEG10 (gene 23089); test: LTEA_HepaRG_PEG10: Life Technologies and Expression Analysis (LTEA) Assay for Paternally Expressed 10 (PEG10) using HepaRG (AID 2283520)
How it was run: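 PEG10 transcript measured by Fluidigm qRT-PCR, normalized to three housekeeping genes, in HepaRG cells treated 48 h (highest 100 uM, half-log steps, 0.5% DMSO vehicle). Cells plated 48 h before switching to serum-free induction medium.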

[4] = read-out: Protein phosphatase 2A (PPP2R4), PTPA (gene 5524); test: LTEA_HepaRG_PPP2R4: Life Technologies and Expression Analysis (LTEA) Assay for Protein phosphatase 2A (PPP2R4) using HepaRG (AID 2283522)
How it was run: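 Expression was quantified by Fluidigm qRT-PCR normalised to three housekeeping genes after 48 h treatment. Human HepaRG cells received an 8-point series from 100 µM downward by half-logs, in duplicate with 0.5% DMSO vehicle and 1 mM phenobarbital as induction control.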

[5] = read-out: solute carrier (SLC22A1), SLC22A1 (gene 6580); test: LTEA_HepaRG_SLC22A1: Life Technologies and Expression Analysis (LTEA) Assay for solute carrier (SLC22A1) using HepaRG (AID 2283524)
How it was run: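 Transcript induction or suppression of SLC22A1 in human HepaRG cultures is scored after 48 h chemical treatment, with DMSO (0.5%) as baseline for bidirectional fitting. Concentrations span eight half-log points topping at 100 uM.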

[6] = read-out: Pyruvate Dehydrogenase Kinase 4 (PDK4), PDK4 (gene 5166); test: LTEA_HepaRG_PDK4: Life Technologies and Expression Analysis (LTEA) Assay for Pyruvate Dehydrogenase Kinase 4 (PDK4) using HepaRG (AID 2283525)
How it was run: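 Eight-point, half-log concentration series (max 100 uM, 0.5% DMSO) applied to differentiated HepaRG cells for 48 h in duplicate. Endpoint: PDK4 mRNA induction or repression by qRT-PCR against DMSO baseline.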

[7] = read-out: NAD(P)H dehydrogenase [quinone] 1 (NQO1), NQO1 (gene 1728); test: LTEA_HepaRG_NQO1: Life Technologies and Expression Analysis (LTEA) Assay for NAD(P)H dehydrogenase [quinone] 1 (NQO1) using HepaRG (AID 2283526)
How it was run: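 NQO1 transcript induction or loss measured by TaqMan qRT-PCR, referenced to three housekeeping genes and fitted bidirectionally against 0.5% DMSO. HepaRG cultures exposed 48 h, duplicate, eight-point half-log series, top 100 uM.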

[8] = read-out: Nuclear factor erythroid 2-related factor 2 (Homo sapiens) (UniProt Q16236); test: LTEA_HepaRG_NFE2L2: Life Technologies and Expression Analysis (LTEA) Assay for Nuclear factor erythroid 2-related factor 2 (NFE2L2) Transcription Factor using HepaRG (AID 2283527);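 further: TaqMan qRT-PCR transcript level normalised to ACTB GAPDH and POLR2A housekeeping genes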
How it was run: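 Human liver HepaRG line treated in duplicate for 48 h with an eight-point series topping at 100 uM. Gene expression of NFE2L2 by qRT-PCR, bidirectionally fitted against the vehicle control.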

[9] = read-out: succinate dehydrogenase complex iron sulfur subunit B (SDHB), SDHB (gene 6390); test: LTEA_HepaRG_SDHB: Life Technologies and Expression Analysis (LTEA) Assay for succinate dehydrogenase complex iron sulfur subunit B (SDHB) using HepaRG (AID 2283528)
How it was run: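 HepaRG cells (~100,000/well, plated 48 h) exposed in duplicate for 48 h in serum-free induction medium to 8-point half-log series from 100 uM in 0.5% DMSO; mRNA by qRT-PCR normalised to ACTB, GAPDH, POLR2A; bidirectional fit versus DMSO.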

[10] = read-out: Signal transducer and activator of transcription 3 (Homo sapiens) (UniProt P40763); test: LTEA_HepaRG_STAT3: Life Technologies and Expression Analysis (LTEA) Assay for Signal transducer and activator of transcription (STAT3) using HepaRG (AID 2283529)
How it was run: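 In this transcriptional endpoint, HepaRG cultures receive test chemicals at up to 100 uM for 48 h, tested in duplicate. STAT3 mRNA is normalized to ACTB, GAPDH and POLR2A.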

[11] = read-out: solute carrier (SLCO1B1), SLCO1B1 (gene 10599); test: LTEA_HepaRG_SLCO1B1: Life Technologies and Expression Analysis (LTEA) Assay for solute carrier (SLCO1B1) using HepaRG (AID 2283530)
How it was run: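 SLCO1B1 transcript read by qRT-PCR (Fluidigm arrays), normalized to three housekeeping genes, after 48 h chemical exposure of HepaRG cells; bidirectional concentration-response fitting versus 0.5% DMSO baseline. Eight-point half-log series, maximum 100 uM.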

[12] = read-out: sulfotransferase 2A1 (SULT2A1), SULT2A1 (gene 6822); test: LTEA_HepaRG_SULT2A1: Life Technologies and Expression Analysis (LTEA) Assay for sulfotransferase 2A1 (SULT2A1) using HepaRG (AID 2283531)
How it was run: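 HepaRG, 48 h chemical exposure, 8-pt half-log curve from 100 uM in 0.5% DMSO, duplicates. Readout: TaqMan qRT-PCR of SULT2A1 mRNA, housekeeping-normalized. Bidirectional fit vs DMSO baseline.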

[13] = read-out: Transforming Growth Factor (TGFA), TGFA (gene 7039); test: LTEA_HepaRG_TGFA: Life Technologies and Expression Analysis (LTEA) Assay for Transforming Growth Factor (TGFA) using HepaRG (AID 2283532)
How it was run: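 Gene expression of TGFA was quantified by qRT-PCR after human HepaRG cells were treated for 48 h with test chemicals (eight concentrations, highest 100 uM, 0.5% DMSO). Activity in either direction was fitted relative to DMSO.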

[14] = read-out: Transforming Growth Factor (TGFB1), TGFB1 (gene 7040); test: LTEA_HepaRG_TGFB1: Life Technologies and Expression Analysis (LTEA) Assay for Transforming Growth Factor (TGFB1) Transporter using HepaRG (AID 2283533)
How it was run: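 qRT-PCR readout of TGFB1 transcript in HepaRG lysates, normalized to three housekeeping genes; gain or loss of signal fitted relative to 0.5% DMSO vehicle. Exposure: 48 h, 8-point curve from 100 uM, duplicate wells.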

TIMP1, TIMP1 (gene 7076) = test: LTEA_HepaRG_TIMP1: Life Technologies and Expression Analysis (LTEA) Assay for TIMP1 using HepaRG (AID 2283534);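 further: TaqMan qRT-PCR signal normalized to ACTB GAPDH and POLR2A housekeeping genes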
How it was run: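 HepaRG, 48 h exposure, 8-pt half-log series from 100 uM in 0.5% DMSO, duplicates; TIMP1 transcript by Fluidigm qRT-PCR, housekeeping-normalized; bidirectional curve fit vs DMSO baseline.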

[15] = read-out: Tumor necrosis factor receptor 1 (TNFRSF1A), TNFRSF1A (gene 7132); test: LTEA_HepaRG_TNFRSF1A: Life Technologies and Expression Analysis (LTEA) Assay for Tumor necrosis factor receptor 1 (TNFRSF1A) using HepaRG (AID 2283535)
How it was run: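 HepaRG, 48 h plating then 48 h chemical exposure, serum-free induction media; 8-pt CRC from 100 uM, half-log, 0.5% DMSO vehicle, duplicates. Readout: TaqMan qRT-PCR (Fluidigm), housekeeping-gene normalized; bidirectional fit vs DMSO.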

[16] = read-out: Thyroid Hormone Responsive (THRSP), THRSP (gene 7069); test: LTEA_HepaRG_THRSP: Life Technologies and Expression Analysis (LTEA) Assay for Thyroid Hormone Responsive (THRSP) using HepaRG (AID 2283536)
How it was run: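 Cell model: human HepaRG, approx. 100,000 cells/well, 0.5% DMSO vehicle. Exposure lasts 48 h; phenobarbital 1 mM serves as induction positive control. Gene expression is measured by qRT-PCR against three endogenous control genes.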

[17] = read-out: Phosphatase and tensin (PTEN), PTEN (gene 5728); test: LTEA_HepaRG_PTEN: Life Technologies and Expression Analysis (LTEA) Assay for Phosphatase and tensin (PTEN) using HepaRG (AID 2283523)
How it was run: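 Expression of PTEN is quantified in the human liver line HepaRG following two days of dosing (top concentration 100 uM, half-log dilutions, 0.5% DMSO). Values derive from bidirectional curve fitting relative to DMSO controls.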

Measured: outcome

Chain of Signal transducer and activator of transcription 3 (Homo sapiens) (P40763 whole entry, looked up): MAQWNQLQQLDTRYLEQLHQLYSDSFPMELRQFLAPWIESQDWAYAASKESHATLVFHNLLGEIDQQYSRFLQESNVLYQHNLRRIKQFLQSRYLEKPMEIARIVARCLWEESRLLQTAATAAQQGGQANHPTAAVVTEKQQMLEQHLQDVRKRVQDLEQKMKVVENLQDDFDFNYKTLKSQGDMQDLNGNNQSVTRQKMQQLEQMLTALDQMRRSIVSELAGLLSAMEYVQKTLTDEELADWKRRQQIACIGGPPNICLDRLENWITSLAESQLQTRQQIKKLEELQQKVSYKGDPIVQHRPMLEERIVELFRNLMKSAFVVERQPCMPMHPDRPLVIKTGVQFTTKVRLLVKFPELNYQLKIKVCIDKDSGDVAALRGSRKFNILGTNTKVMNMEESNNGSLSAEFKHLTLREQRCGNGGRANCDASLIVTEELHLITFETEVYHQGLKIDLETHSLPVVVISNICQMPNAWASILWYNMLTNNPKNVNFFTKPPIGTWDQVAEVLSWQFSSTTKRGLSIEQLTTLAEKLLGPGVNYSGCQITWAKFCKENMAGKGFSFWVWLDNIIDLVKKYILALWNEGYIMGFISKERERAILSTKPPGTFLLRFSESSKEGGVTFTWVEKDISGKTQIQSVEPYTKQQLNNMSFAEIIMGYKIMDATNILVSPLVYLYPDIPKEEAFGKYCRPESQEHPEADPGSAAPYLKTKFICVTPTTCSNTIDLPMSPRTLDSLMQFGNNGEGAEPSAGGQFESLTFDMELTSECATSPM
Chain of Nuclear factor erythroid 2-related factor 2 (Homo sapiens) (Q16236 whole entry, looked up): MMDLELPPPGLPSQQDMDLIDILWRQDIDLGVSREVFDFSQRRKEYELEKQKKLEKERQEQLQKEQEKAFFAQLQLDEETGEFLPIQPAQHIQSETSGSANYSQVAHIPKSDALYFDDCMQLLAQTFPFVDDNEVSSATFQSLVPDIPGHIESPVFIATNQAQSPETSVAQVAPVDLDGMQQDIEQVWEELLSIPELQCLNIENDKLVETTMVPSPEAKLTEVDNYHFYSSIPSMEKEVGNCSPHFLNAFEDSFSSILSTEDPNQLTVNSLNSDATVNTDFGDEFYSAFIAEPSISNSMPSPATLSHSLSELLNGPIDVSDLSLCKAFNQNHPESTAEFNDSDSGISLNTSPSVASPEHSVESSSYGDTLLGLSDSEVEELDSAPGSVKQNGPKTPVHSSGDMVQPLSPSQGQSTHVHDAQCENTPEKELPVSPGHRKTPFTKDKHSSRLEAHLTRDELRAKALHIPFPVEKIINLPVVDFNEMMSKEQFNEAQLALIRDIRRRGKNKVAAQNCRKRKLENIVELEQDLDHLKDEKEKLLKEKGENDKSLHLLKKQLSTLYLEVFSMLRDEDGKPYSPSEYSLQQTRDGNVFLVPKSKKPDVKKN

Cc1ccc(Cl)cc1
not listed: [16] | [17]
inactive: all other assays above

CCOC(=O)CCC(=O)OCC
not listed: [17]
inactive: all other assays above

CC=Cc1ccc(O)c(OC)c1
inactive: all assays above

CCCCCCCCCCCCCCCC
not listed: [17]
inactive: all other assays above

CCCc1cc(=O)[nH]c(=S)[nH]1
not listed: [17]
inactive: all other assays above

Reference: PubChem BioAssay (EPA / NIEHS)
